The values below come from PubChem BioAssay (NCATS).

Test [1] can be described thus: Cell Viability - Hek293 (AID 427;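 active = compounds whose dose-response curve shows a full or clear partial loss of cell viability, called from curve shape rather than a numeric limit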;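 note: potency is the fitted concentration of half-maximal effect; cells exposed to compound for 40 hours at 37 °C before reading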). The settings on record: qHTS. The procedure, abridged: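 qHTS, human embryonic kidney (adenovirus-transformed) cells; 40 hr cpd, 37 °C; CellTiter-Glo ATP luminescence. Norm: DMSO = 0, 100 uM tamoxifen = 100% inhibition. Hill-fit AC50.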
For orientation: In qHTS, concentration-response curves come from the screen itself.

Test [2] deals with Mitogen-activated protein kinase 10 (Mus musculus) (UniProt Q61831). The test can be described thus: JNK3 AlphaScreen Assay (AID 530; active = well fitted curve in either direction with a large enough effect, not every such curve was filed as active;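 note: kinase came from lysate of stimulated human HepG2 cells; % is set by controls: 0 for no effect and ±100 for the full control effect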). The settings on record: JNK3 lysate, c-Jun phosphorylation; series mostly up to 57.1 µM. The procedure, abridged: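 JNK3 came from HepG2 lysates pre-activated with IL-1beta and TNF-alpha and phosphorylated biotinylated GST-cJun (1-79) at 10 uM ATP, pH 7.6, room temperature. Compounds were titrated. AlphaScreen signal used anti-phospho-cJun (Ser73) antibody.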
Background: Alpha assays give light when donor and acceptor beads are brought close together.

Test [3] in a line: Cell Viability - N2a (AID 540).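 Note: cells exposed to compound for 40 h at 37 °C; plate controls were DMSO alone for no effect and tamoxifen control for full effect; nearly all actives have a fitted effect of over 45% in size.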 The settings on record: N2a mouse neuroblastoma cell viability; at 92.2 µM (top of the series). The procedure, abridged:
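First, 1500 N2a cells per well incubate 5 hr at 37 °C; next, compounds are added and incubated 40 hr at 37 °C; finally CellTiter-Glo is added and luminescence read after 20 min, with AC50 derived by Hill modeling.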

The nature of test [4]: MultiTox-Fluor Cytotoxicity Assay - LYMP1-001 - Dead Cells (AID 946). As to conditions: LYMP1-001 lymphoblastoid cells, dead-cell protease fluorescence; series mostly up to 92.2 µM. The procedure, abridged:
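Seed 2500 LYMP1-001 cells/well, incubate 5 hr at 37 C; add compound, 16 hr at 37 C; add MultiTox-Fluor reagent, 60 min RT; read dead-cell fluorescence Ex/Em=485/520. Normalize to DMSO and 15 uM tetraoctylammonium bromide.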

A short description of test [5]: Cell Viability - LYMP1-002 - Assay at 16 hr (AID 948).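 Note: 0% = DMSO alone and full effect = 92 µM tetraoctylammonium bromide.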 The settings on record: LYMP1-002 lymphoblastoid cell viability; series mostly up to 92.2 µM. The procedure, abridged: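 Acute cytotoxicity is scored as a concentration-dependent fall in intracellular ATP in a human lymphoblastoid line (LYMP1-002) after 16 hr compound exposure at 37 C, measured by luciferase luminescence.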

Test [6] in a line: MultiTox-Fluor Cytotoxicity Assay - LYMP1-003 - Dead Cells (AID 961). Note: nearly all actives have a fitted effect of over 70% in size. The settings on record: LYMP1-003 lymphoblastoid cells, dead-cell protease fluorescence; series mostly up to 92.2 µM. The procedure, abridged: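 LYMP1-003 lymphoblastoid, 2500 cells/well, 5 hr settle then 16 hr cpd at 37 C; MultiTox-Fluor reagent 60 min RT; Ex/Em 485/520 dead-cell signal; norm. DMSO = 0%, 15 uM tetraoctylammonium bromide = 100%; Hill AC50.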

A short description of test [7]: MultiTox-Fluor Cytotoxicity Assay - LYMP1-003 - Live Cells (AID 962).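 Note: 0% = DMSO only and full loss = 92 µM tetraoctylammonium bromide; cytotoxic hits lower the live-cell protease signal.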 The settings on record: LYMP1-003 lymphoblastoid cells, MultiTox-Fluor live-cell protease fluorescence; series mostly up to 92.2 µM. The procedure, abridged: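 Cells plated at 2500 per well and incubated 5 hr; compounds added and incubated 16 hr at 37 C; MultiTox-Fluor reagent added for 60 min at room temperature; fluorescence of liberated AFC measured at 405/510 nm.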

Test [8] is described as follows: Cell Viability - LYMP1-003 - Assay at 24 hr (AID 963).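 Note: plate controls were DMSO only for no effect and tetraoctylammonium bromide positive control for full effect.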 The settings on record: LYMP1-003 lymphoblastoid cell viability; series mostly up to 92.2 µM. The procedure, abridged: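 Acute toxicity in LYMP1-003 lymphoblastoid cells: 24 hr compound treatment at 37 C, ATP measured with CellTiter-Glo after 30 min at room temperature. AC50 derived by fitting the Hill equation to qHTS titrations.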

Test [9] can be described thus: Cell Viability - LYMP2-005 (AID 967).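 Note: plate controls were DMSO only for no effect and 92 µM tetraoctylammonium bromide control for full effect.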 As to conditions: LYMP2-005 lymphoblastoid cell viability; series mostly up to 92.2 µM. In a few lines: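 qHTS viability screen in LYMP2-005 cells: 24 h at 37 C with compound, ATP luminescence via CellTiter-Glo, AC50 from Hill curves.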
Test [10] can be described thus: Cell Viability - LYMP2-015 (AID 971).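 Note: 0% = DMSO only and full effect = 92 µM tetraoctylammonium bromide; nearly all actives have a fitted effect of over 55% in size.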 The settings on record: LYMP2-015 lymphoblastoid cell viability; series mostly up to 92.2 µM. The procedure, abridged:
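Acute toxicity was scored as a concentration-dependent drop in intracellular ATP in lymphoblastoid cells after 24 hr compound exposure in complete medium. Detection used CellTiter-Glo luciferase luminescence.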

Test [11] can be described thus: Cell Viability - LYMP2-025 (AID 976).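 Note: plate controls were DMSO only for no effect and tetraoctylammonium bromide control for full effect.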 The settings on record: LYMP2-025 lymphoblastoid cell viability; series mostly up to 92.2 µM. In a few lines: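 In qHTS format, LYMP2-025 lymphoblastoid cells in complete culture medium received compound for 24 hr; ATP-based CellTiter-Glo signal gave viability, with AC50 derived by Hill equation.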
Test [12] is described as follows: Cell Viability - LYMP2-006 (AID 978).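 Note: cells exposed to compound for 24 hours; % is set by controls: 0 for no effect and ±100 for the full control effect; nearly all actives have a fitted effect of over 60% in size.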 The settings on record: LYMP2-006 lymphoblastoid cell viability, qHTS; series mostly up to 92.2 µM. The procedure, abridged: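 Concentration-dependent loss of intracellular ATP in a human lymphoblastoid line after 24 hr treatment at 37 C was measured by CellTiter-Glo luminescence, with AC50 values obtained from standard Hill-equation modelling.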

Test [13] can be described thus: Cell Viability - LYMP2-008 (AID 980). Note: % is set by controls: 0 for no effect and ±100 for the full control effect; nearly all actives have a fitted effect of over 60% in size. As to conditions: LYMP2-008 lymphoblastoid cell viability, qHTS; series mostly up to 92.2 µM. The procedure, abridged:
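Acute cytotoxicity is scored as concentration-dependent loss of cellular ATP in a human lymphoblastoid line after 24 hr treatment at 37 C. ATP is quantified by luciferase luminescence.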

Test [14] can be described thus: Cell Viability - LYMP2-026 (AID 989). Note: % is set by controls: 0 for no effect and ±100 for the full control effect; nearly all actives have a fitted effect of over 50% in size. As to conditions: LYMP2-026 lymphoblastoid cell viability, qHTS; series mostly up to 92.2 µM. The procedure, abridged:
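Concentration-dependent loss of intracellular ATP in human lymphoblastoid cells after 24 hr at 37 C, quantified by luciferase luminescence. AC50 derived from standard Hill equation.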

A short description of test [15]: Cell Viability - LYMP1-002 - Assay at 40 hr (AID 994).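 Note: 0% = DMSO only and full inhibition = 92 µM tetraoctylammonium bromide; nearly all actives have a fitted effect of over 60% in size.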 The settings on record: LYMP1-002 lymphoblastoid cell viability; series mostly up to 92.2 µM. The procedure, abridged:
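Viability in the human lymphoblastoid line was measured as intracellular ATP via CellTiter-Glo after 40 hr compound exposure. Tetraoctylammonium bromide served as positive control.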

Test [16] in a line: qHTS assay for small molecule agonists of retinoid X receptor alpha signaling (AID 588544). The settings on record: HEK293T RXRa-UAS-bla, beta-lactamase reporter, 18 h; 530 nm emission.
Test [17] is described as follows: qHTS assay for small molecule agonists of the antioxidant response element (ARE) signaling pathway measured by Nrf2-dependant transcriptional activity (AID 720636; active = well fitted curve in the direction sought with a large enough effect in the repeat runs; an effect the other way counts as inactive or inconclusive; note: % of control where 0% means no effect). As to conditions: ARE-luc HepG2, Nrf2 luciferase reporter, 16 h; series mostly up to 92.4 µM. The procedure, abridged: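 ARE-luc HepG2 cells carrying an Nrf2-responsive luciferase reporter were plated in medium with 1% dialyzed FBS, left 6 hr at 37 C to attach, then exposed to compound for 16 hr. Luciferase luminescence was read after ONE-Glo addition.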

The nature of test [18]: qHTS assay for small molecule agonists of the antioxidant response element (ARE) signaling pathway measured by Nrf2-dependant transcriptional activity - cell viability counter screen (AID 720653; active = well fitted curve in the direction sought with a large enough effect in the repeat runs; an effect the other way counts as inactive or inconclusive; note: % is set by controls: 0 for no effect and ±100 for the full control effect). As to conditions: ARE-bla HepG2 viability, CellTiter-Glo ATP luminescence, 16 h; stronger effect = lower value. The procedure, abridged: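 ARE-bla HepG2 cells (2,000/well) rested 5 hrs at 37C/5% CO2, then exposed to compounds in DMSO for 16 hrs. Viability was read in the same wells as intracellular ATP by luminescence, 30 min at room temperature after reagent addition.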

Test [19] can be described thus: qHTS assay for cell viability of HEK293 cells (AID 743288). Note: % is set by controls: 0 for no effect and ±100 for the full control effect; nearly all actives have a fitted effect of over 50% in size. The settings on record: ATP luminescence (CellTiter-Glo), 18 h; max response: stronger effect = lower value. The procedure, abridged:
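The Tox21 protocol used parental HEK293 cells treated for 18 h at 37 C with compounds delivered by pintool; ATP-coupled luminescence after 30 min at room temperature gave viability.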

Test [20] in a line: qHTS assay for cell viability of the p53RE-bla HCT-116 cell line (AID 743292). Note: % is set by controls: 0 for no effect and ±100 for the full control effect; nearly all actives have a fitted effect of over 55% in size. The settings on record: p53RE-bla HCT-116 viability, ATP luminescence, 16 h; series mostly up to 95 µM. In a few lines: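 CellSensor p53RE-bla HCT-116 cells, 4,000/well, preincubated 5 h at 37 C, then exposed to compounds in DMSO for 16 h at 37 C. Viability read as CellTiter-Glo luminescence (intracellular ATP) after 30 min at room temperature.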

Values joined by “and” are separate entries in the source; they are usually repeats but may differ in a detail not shown here. Equal values may be shown once. Inconclusive results are not listed. Active and inactive are the calls of the source. Unless noted, calls come from the whole dose curve; as a rule, active = well fitted curve in the direction sought with a large enough effect; inconclusive = small, poorly fitted or top-dose-only effect, or another doubt; inactive = no such curve, though single readings can be large; an effect the other way counts as inactive or inconclusive.

Regarding `Cc1ccc(O)c(C)c1`, the Potency in [1] was > 92 µM (inactive). Further, the outcome in test [2] and in [17] was inactive. In addition, in test [3], the activity change, negative = cytotoxicity was 1.99% (inactive). In addition, the Potency entry in test [4], in [5], in test [6], in test [7], in test [8] and in test [9] was “inactive” throughout. For the same compound, the Potency entry in test [10], in test [11], in [12], in test [13], in [14] and in test [15] was “inactive” each time. Further, the Potency entry in test [20] is “inactive”. Besides, the max response is -1.3% and -5.42% in [16]; -4.5% (inactive) and -1.52% (inactive) in test [18]; -1.16% (inactive) and -6.96% (inactive) and -11.5% (inactive) in test [19].

For the compound `CCOc1ccc(N)cc1`, in test [1], the Potency was > 92 µM (inactive). The activity change, negative = cytotoxicity in test [3] was -4.95% (inactive). Also, the Potency entry in test [4], in test [5], in [6], in test [7], in [8] and in test [9] was “inactive” each time. Also, the Potency entry in [10], in test [11], in [12], in test [13], in test [14] and in test [15] was “inactive” in each case. For the same compound, in [20], the Potency entry was “inactive”. The max response in test [16] was -1.09%; in test [18], 1.12% (inactive); in [19] it was 7.24% (inactive). In addition, the compound was classed as inactive in test [17].

As for `ClCBr`, in test [1], the Potency is > 92 µM (inactive). For the same compound, the call in test [2] and in [17] was inactive. The activity change, negative = cytotoxicity in [3] was -7.64% (inactive). The Potency entry in test [4], in test [5], in [6], in test [7], in [8] and in test [9] was “inactive” each time. For the same compound, the Potency entry in test [10], in test [11], in test [12], in test [13], in test [14] and in test [15] was “inactive” each time. In addition, the Potency entry in [20] was “inactive”. In addition, the figures for the max response in test [16], in [18] and in test [19] were -17.3%, -6.45% (inactive) and 4.95% (inactive), respectively.

Regarding `Nc1ccc(Br)cc1`, the Potency in [1] is > 92 µM (inactive). For the same compound, the outcome in [2] and in test [17] was inactive. The activity change, negative = cytotoxicity in test [3] is -2.5% (inactive). Also, the Potency entry in test [4], in test [5], in test [6], in test [7], in test [8] and in test [9] was “inactive” in each case. Moreover, the Potency entry in test [10], in [11], in [12], in test [13], in [14] and in test [15] was “inactive” in each case. Further, the Potency entry in test [20] was “inactive”. The figures for the max response in test [16], in test [18] and in test [19] were 1.14%, -4.77% (inactive) and -7.62% (inactive), respectively.

In the case of `O=NN(CCO)CCO`, in [1], the Potency is > 92 µM (inactive). In addition, the compound was called inactive in test [2] and in test [17]. Moreover, the activity change, negative = cytotoxicity in test [3] is -10.5% (inactive). Further, the Potency result in test [4], in test [5], in [6], in test [7], in test [8] and in test [9] was “inactive” in each case. Besides, the Potency result in test [10], in test [11], in test [12], in [13], in test [14] and in [15] was “inactive” throughout. In addition, the Potency entry in test [20] is “inactive”. The max response in test [16] was -8.04%; in [18] it was -8% (inactive); in [19], -4.1% (inactive).

Consider `CC(C)(C)OO`, for which, in test [1], the Potency is > 92 µM (inactive). Also, the activity change, negative = cytotoxicity in test [3] was 1.33% (inactive) and -10.7% (inactive). The Potency result in [4], in [5], in [6], in test [7], in test [8] and in test [9] was “inactive” throughout. Besides, the Potency entry in test [10], in [11], in [12], in [13], in test [14] and in test [15] was “inactive” in each case. In test [20], the Potency entry was “inactive”. The max response in test [16] was 4.87% and -13.2%; in test [18] it was 15% (inactive) and -27.6% (inactive); in [19], -29% (inactive) and 2.51% (inactive). The result in test [17] was inactive.

`ClC(Cl)=C(Cl)C(Cl)=C(Cl)Cl`: the Potency in test [1] is > 92 µM (inactive). Moreover, the result in test [2] and in test [17] was inactive. Also, in test [3], the activity change, negative = cytotoxicity is -4.4% (inactive). Besides, the Potency result in test [4], in [5], in test [6], in [7], in [8] and in [9] was “inactive” throughout. Moreover, the Potency result in test [10], in [11], in test [12], in test [13], in test [14] and in test [15] was “inactive” each time. Moreover, in [20], the Potency entry was “inactive”. In addition, the max response was -9.28% and -8.5% in [16]; 5.78% (inactive) and -15% (inactive) in test [18]; 3.55% (inactive) and -1.89% (inactive) in test [19].
